Screening data (PubChem)
Hits are enriched below; roughly 5.4% of the tested compounds scored in any of these assays.
HPGD block: HPGD (human) dehydrogenase inhibition. purified HPGD, NADH fluorescence kinetic, PGE2 substrate. Potency, µM, for the others: at the top dose activity change, negative = inhibition, most hits filed as inhibitors. 150,000 compounds, 4.3% hits. AID 894; active = well fitted inhibition curve with a large enough effect, not every such curve was filed as active; inconclusive = small, poorly fitted or top-dose-only effect, or another doubt; inactive = no such curve, though single readings can be large or run the other way; note: potency is the fitted concentration of half-maximal effect
Target sequence (P15428 whole entry, looked up): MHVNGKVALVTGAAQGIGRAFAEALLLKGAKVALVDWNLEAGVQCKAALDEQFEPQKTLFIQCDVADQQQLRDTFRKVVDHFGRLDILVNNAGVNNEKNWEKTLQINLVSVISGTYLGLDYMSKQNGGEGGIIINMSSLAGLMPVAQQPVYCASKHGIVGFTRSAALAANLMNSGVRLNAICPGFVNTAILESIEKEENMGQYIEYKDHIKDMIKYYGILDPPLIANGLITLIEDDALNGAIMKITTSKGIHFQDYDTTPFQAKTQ
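NADH formation kinetics: reaction with 30 uM PGE2 and 1 mM NAD+ (final), 20 nM enzyme, Tris-HCl pH 8 with Tween 20, after 15 min compound preincubation at room temperature. Fluorescence change, last versus first of five reads.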
PNC assembly inh: perinucleolar compartment assembly inhibition; PC3M PTB-GFP, PNC prevalence imaging, 16 h; active compounds read low; activity change (PNC), negative = inhibition, % at 10 µM; 140,000 compounds, 3.1% hits;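 active = readout at or below -70, meaning at least 70% loss of cells showing the perinucleolar compartment, a nuclear body marking cancer cells; inconclusive = readout between -30 and a set limit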;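 note: plate controls were DMSO wells for no effect and camptothecin positive control wells for full effect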
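Read-out is percentage of cells bearing a perinucleolar compartment, from automated 20x imaging of fixed, Hoechst-stained PC3M PTB-GFP cells. Cells were seeded 4 h, then exposed 16 h to compound (23 nl of library stock) in duplicate plates.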
ALOX15B inhib: 15-hLO-2 (ALOX15B) enzyme inhibition; O15296; purified 15hLO-2, xylenol orange hydroperoxide absorbance; Potency, µM (titrated, usually from 57.1 µM), without a hit: top-dose activity change, negative = inhibition, actives largely listed as inhibitors; 110,000 compounds, 0.56% hits; AID 881; note: potency is the fitted concentration of half-maximal effect; nearly all actives have a fitted effect of over 60% in size
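Read-out: hydroperoxide product oxidises ferrous iron, measured as xylenol orange complex via the 573-to-405 nm absorbance ratio after 30 min. Reaction: 50 nM enzyme, 15 min compound preincubation, 45 uM arachidonic acid, 90 min RT, Hepes pH 7.5 with Triton X-100.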
IMPase cell inh: IMPase inhibition in cells. 120,000 tested, under 10 active. CHO-M1 cells, IP1 accumulation, HTRF TR-FRET ratio. P97697. inhibition (IP1 accumulation), % at 46.1 µM; active = well fitted curve in the direction sought with a large enough effect in the signal ratio, not every such curve was filed as active; inconclusive = small, poorly fitted or top-dose-only effect, or a change in a side signal; inactive = no such curve, though single readings can be large or run the other way; the % refers to the signal ratio;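 note: cells stimulated with carbachol in lithium chloride buffer; plate controls were DMSO basal wells for no effect and reference inhibitor wells for full effect; higher means more IMPase inhibition seen as more IP1 and lower FRET ratio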
Target sequence (P97697 whole entry, looked up): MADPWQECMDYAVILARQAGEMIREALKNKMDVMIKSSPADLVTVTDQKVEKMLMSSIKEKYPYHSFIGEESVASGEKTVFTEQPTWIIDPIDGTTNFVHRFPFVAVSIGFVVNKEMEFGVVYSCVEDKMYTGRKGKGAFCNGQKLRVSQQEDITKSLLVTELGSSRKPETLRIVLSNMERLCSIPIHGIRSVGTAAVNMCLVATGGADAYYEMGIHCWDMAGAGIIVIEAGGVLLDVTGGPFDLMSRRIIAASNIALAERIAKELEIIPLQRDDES
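Seeded CHO-M1 cells were dosed with compound at up to 46 uM, stimulated with carbachol for 30 min, then lysed in IP-One detection reagents. Higher IP1 lowers the TR-FRET signal.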
IMPase Li inh: membrane-permeable IMPase blocker, potentiated with lithium; CHO-M1 cells, IP1 TR-FRET (IP-One), carbachol + lithium; Potency, µM (doses to about 59.4 µM), for inactives: top-dose activity, negative = IMPase inhibition, most hits filed as inhibitors; 210,000 compounds, 0.35% hits;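 note: IP1 builds up when IMPase is blocked and the TR-FRET signal falls; potency is the fitted concentration of half-maximal effect; plate controls were basal vehicle for no effect and high inhibitor control for full effect; nearly all actives have a fitted effect of over 50% in size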
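CHO cells stably expressing M1 receptor (2000/well, cultured 16–30 h) treated 30 min at 37C with compound plus low lithium. Cytosolic IP1 by TR-FRET (665/620 ratio and 620 channel) after 10 min lysis; AC50 by Hill fit.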
ALOX12 inhib: blocks human 12-lipoxygenase activity; 150,000 compounds, 0.12% hits; P18054; AID 1452; Potency, µM (highest dose often 57.1 µM), inactives show top-dose activity change, negative = inhibition, usual class: inhibitors; purified 12-hLO, xylenol orange hydroperoxide absorbance; note: potency is the fitted concentration of half-maximal effect; nearly all actives have a fitted effect of over 55% in size
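150 nM 12hLO, 25 mM Hepes pH 7.0 + 0.01% Triton X-100; cpd preinc 15 min RT; 40 uM arachidonic acid, 30 min RT; Fe-XO 30 min; A573/A405 ratio as read-out.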
The depositor's hits bear a star; ? = inconclusive; . = not tested or not shown; ! = a repeat was not active; [ ] = another dose, or the depositor's remark. Unless noted, calls come from the whole dose curve; as a rule, active = well fitted curve in the direction sought with a large enough effect; inconclusive = small, poorly fitted or top-dose-only effect, or another doubt; inactive = no such curve, though single readings can be large; an effect the other way counts as inactive or inconclusive. Unless noted, % is set by controls: 0 for no effect and ±100 for the full control effect.

SMILES	HPGD block	PNC assembly inh	ALOX15B inhib	IMPase cell inh	IMPase Li inh	ALOX12 inhib
O=C(CCS(=O)(=O)c1cc(Br)cc2c1N(C(=O)C1CC1)CC2)N1CCN(c2cccc(C(F)(F)F)c2)CC1	.	.	.	9	.	.
O=C(c1csnn1)N1CCC2(CCCN(Cc3cc(C(F)(F)F)cc(C(F)(F)F)c3)C2)CC1	-4%	.	10%	.	1%	6%
CCOC(=O)c1cnc(SC)nc1Nc1cccc(F)c1	-9%	40	8%	6	8%[38.3 µM]	-10%
Cc1cccc(NC(=O)CC(C)(C)C)c1	16µM*	?	0%	1	-1%[38.3 µM]	-1%
CCc1nn2cc(C(=O)c3cc(Cl)ccc3O)cnc2c1-c1ccc(F)cc1	16µM*	-21	.	-4	13%	0%
CC1NC(C(=O)O)Cc2c1[nH]c1ccccc21 (centres undefined)	.	.	.	.	1%	.
N[C@@H](Cn1ccc(=O)n(Cc2ccccc2C(=O)O)c1=O)C(=O)O	-14%	.	-1%	5	10%	3%
COc1cc(OC)cc(C(=O)Nn2cc(C(=O)Nc3c(F)cccc3F)c3ccccc3c2=O)c1	-5%	-113*	.	.	1%	-6%
OCCN1CCN(C(=S)c2ccc(Cl)cc2)CC1	16µM*	?	11%	-9	6%[38.3 µM]	-2%
N/C(=N\OC(=O)c1ccccc1Cl)c1ccccc1	11µM*	79	1%	12	-9%[38.3 µM]	1%
COc1ccc(NC(=O)CCC(=O)c2ccc(-c3ccccc3)cc2)cc1	0%	?	-17%	-15	32µM*	1%
CCOc1ccc(OCC)c(NC(=O)C(NS(=O)(=O)c2ccc(Br)s2)c2ccccc2)c1 (centres undefined)	.	.	.	-5	.	.
Cc1cccc(C)c1Nc1nnc(SCc2cc([N+](=O)[O-])cc3c2OCOC3)s1	11µM*	-1	18%	9	9%[38.3 µM]	3%
C=CCNc1sc(C(=O)c2cccs2)c(N)c1C#N	-7%	-119*	.	3	?	0%
S=c1[nH]nc(C2CCCCC2)n1/N=C/c1ccc(Br)s1	5µM*	11	?	6	19%[38.3 µM]	0%
COc1cc(NS(=O)(=O)c2ccc(OC)c(C)c2C)c(OC)cc1Cl	-17%	-108*	?	6	37%[38.3 µM]	-10%
O=C(C1=C(O)C(=O)N(CC2CCCO2)C1c1cccnc1)c1ccco1 (centres undefined)	-16%	-10	-2%	?	13µM*	-9%
Cc1cc(Br)cc2c(C(=O)OCC(=O)c3ccccc3)cc(-c3ccccc3)nc12	.	.	.	-6	.	.
CC(=O)N1CCC(N(CCN2CCOCC2)C(=S)Nc2cc(C)cc(C)c2)CC1	.	.	.	.	-1%	.
Cc1ccc(C(=O)NNC(=S)Nc2cccc(Cl)c2Cl)cc1[N+](=O)[O-]	11µM*	28	15%	7	51%[38.3 µM]	-12%
NCCC[C@@H](CC(=O)N[C@@H]1CCNC[C@H]1C(=O)N[C@H](CC(=O)N[C@@H](CCC(=O)O)CC(=O)O)Cc1c[nH]c2ccccc12)NC(=O)C[C@H](CO)NC(=O)[C@@H]1CNCC[C@H]1N	-5%	.	.	.	9%	2%
CC(OC(=O)CNC(=O)c1ccc2c(c1)OCO2)C(=O)NCCC1=CCCCC1 (centres undefined)	18µM*	?	-3%	11	3%[38.3 µM]	-6%
COc1ccc(-n2c(=O)cnc3cnc(N(C)C)nc32)cc1	.	.	-19%	.	?	.
O=C(COC(=O)/C=C/c1ccc(Cl)cc1)NCCC1=CCCCC1	-16%	-90*	.	.	-4%	-1%
Oc1ccc(/C=N/Nc2cccc3cccnc23)c(O)c1	16µM*	-11	?	-1	35%	-17%
SMILES	HPGD block	PNC assembly inh	ALOX15B inhib	IMPase cell inh	IMPase Li inh	ALOX12 inhib
O=C(CCCCCCN1C(=O)c2ccccc2C1=O)NC1CCCCC1	4.5µM*	2	.	-3	8%	-1%
CCOC(=O)C1CCN(c2ncnc3c2cnn3-c2ccccc2)CC1	-3%	13	4%	2	24%[38.3 µM]	-1%
O=C(NC1CCCCC1)c1sc(=S)n2c1[nH]c(=O)c1ccccc12	13µM*	21	?	-5	14%[38.3 µM]	-20%
Fc1ccc(CSc2nc3ncccc3[nH]2)cc1	-23%	28	-9%	-9	8%[38.3 µM]	-2%
CCC(C)NC(=O)CCNS(=O)(=O)c1ccc(Br)cc1 (centres undefined)	0%	-90*	-1%	-2	20%[38.3 µM]	2%
Cn1c(=O)c(=O)n(C)c2cc(NS(=O)(=O)c3ccc(Br)cc3)c(Cl)cc21	.	.	.	0	.	.
CCCCOCCOCCSC#N	-7%	.	-9%	.	16%	-4%
COc1ccccc1/C=C\C=N\n1c(-c2ccc(Cl)cc2)n[nH]c1=S	13µM*	28	.	.	7%	-1%
Cc1ccc(C)c(-n2c3nc(=O)[nH]c(=O)c-3cc3cc([N+](=O)[O-])ccc32)c1	?	-116*	.	.	20%	-17%
Cc1ccc2nc(-c3ccc(N)cc3)sc2c1S(=O)(=O)O	?	.	-15%	.	?	-1%
CN(C)S(=O)(=O)Nc1ccc2c(c1)OCO2	?	0	-2%	-15	1%[38.3 µM]	-1%
CC(C)S	-3%	.	-5%	.	11%	2%
CC(=O)N(C(C)=O)N1C(=O)C2C3c4ccccc4C(c4ccccc43)C2C1=O (centres undefined)	.	.	.	.	17%	.
CCOC(=O)c1ccc(NC(=O)Nc2ccc(S(N)(=O)=O)cc2)cc1	-10%	-122*	12%[2.29 µM]	-1	1%[38.3 µM]	2%
Cc1ccc(S(=O)(=O)Cn2nnnc2C(CC(C)C)N2CCN(C(=O)c3ccco3)CC2)cc1 (centres undefined)	2%	-113*	.	.	3%	1%
O=C1c2ccccc2CCCC12N=NCC2c1cccc2ccccc12 (centres undefined)	-19%	-10	-6%	6	37%[38.3 µM]	2%
N#Cc1c(N)nc(SCc2ccncc2)c(C#N)c1-c1cccs1	?	50	22%	1	34%[38.3 µM]	-3%
NS(=O)(=O)c1ccc(CCNC(=O)NC2(C(F)(F)F)Oc3ccccc3O2)cc1	-12%	-100*	.	3	14%	-1%
COc1ccc(C(O)C2=CCCC2=O)cc1 (centres undefined)	-9%	.	.	.	2%	.
Cc1cc(C)n(C(=O)CNC(=O)COc2ccccc2)n1	32µM*	-9	-10%	-6	4%[38.3 µM]	-2%
c1cn(-c2cc(-c3ccc4c(c3)OCO4)ncn2)cn1	.	.	26%	.	-8%	.
COc1cccc2c1C(=O)c1c(O)c3c(c(O)c1C2=O)C[C@@](O)(C(C)=O)C[C@@H]3O[C@H]1C[C@H](N)[C@H](O)[C@H](C)O1	-15%	-115*	39%[0.0915 µM]	16	33%	3%
CCCn1cc(SCC(=O)NCc2ccco2)c2ccccc21	18µM*	-22	-9%	6	18%[38.3 µM]	-4%
